From PMC11006913

Target: HOXC9 (Homo sapiens, UniProt P31274 178-260, R193K)
Experiment: PBM; 200 nM protein, PBS
Conditions: dsDNA, one strand shown

HOXC9 (Homo sapiens, UniProt P31274 178-260, R193K), sequence (P31274 178-260 R193K): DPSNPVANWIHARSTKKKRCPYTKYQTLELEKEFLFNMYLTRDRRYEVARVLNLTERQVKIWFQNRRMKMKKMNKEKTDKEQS

Row | Sequence | binding signal
1 | ATTTAACA | 11.6 upbm affinity estimate (log intensity, higher = more binding, comparable within an allelic series)
2 | ATCTACTA | 10.8 upbm affinity estimate (log intensity, higher = more binding, comparable within an allelic series)
3 | ATAGTCAA | 10.8 upbm affinity estimate (log intensity, higher = more binding, comparable within an allelic series)
4 | CACTAATA | 11.4 upbm affinity estimate (log intensity, higher = more binding, comparable within an allelic series)
5 | ATTGTATG | 11.1 upbm affinity estimate (log intensity, higher = more binding, comparable within an allelic series)
6 | CCTCCAGG | 9.34 upbm affinity estimate (log intensity, higher = more binding, comparable within an allelic series)
7 | CGGTGCCA | 9.49 upbm affinity estimate (log intensity, higher = more binding, comparable within an allelic series)
8 | AGTATTAT | 11.6 upbm affinity estimate (log intensity, higher = more binding, comparable within an allelic series)
9 | CGTTAAAG | 11.3 upbm affinity estimate (log intensity, higher = more binding, comparable within an allelic series)
10 | ATCTTTAA | 11.4 upbm affinity estimate (log intensity, higher = more binding, comparable within an allelic series)
11 | ATGAACTA | 10.9 upbm affinity estimate (log intensity, higher = more binding, comparable within an allelic series)
12 | CCGTTATA | 11.2 upbm affinity estimate (log intensity, higher = more binding, comparable within an allelic series)
13 | ATAATAAC | 12 upbm affinity estimate (log intensity, higher = more binding, comparable within an allelic series)
14 | ATATTGCA | 11.3 upbm affinity estimate (log intensity, higher = more binding, comparable within an allelic series)
15 | GAGAGCTC | 9.3 upbm affinity estimate (log intensity, higher = more binding, comparable within an allelic series)
16 | ACTAAATA | 11.6 upbm affinity estimate (log intensity, higher = more binding, comparable within an allelic series)
17 | CTGTTATA | 11.5 upbm affinity estimate (log intensity, higher = more binding, comparable within an allelic series)
18 | TTATACAA | 11.2 upbm affinity estimate (log intensity, higher = more binding, comparable within an allelic series)
19 | CGGGAGCC | 9.62 upbm affinity estimate (log intensity, higher = more binding, comparable within an allelic series)
20 | AGGACGTG | 9.75 upbm affinity estimate (log intensity, higher = more binding, comparable within an allelic series)

Row | Sequence | binding signal
21 | GGGCCCCC | 9.51 upbm affinity estimate (log intensity, higher = more binding, comparable within an allelic series)
22 | ATGTTAAC | 11.1 upbm affinity estimate (log intensity, higher = more binding, comparable within an allelic series)
23 | CGTAAAGA | 11.2 upbm affinity estimate (log intensity, higher = more binding, comparable within an allelic series)
24 | CCTCTGGA | 9.64 upbm affinity estimate (log intensity, higher = more binding, comparable within an allelic series)
25 | CCCCAGGG | 9.59 upbm affinity estimate (log intensity, higher = more binding, comparable within an allelic series)
26 | CTGGACGC | 9.69 upbm affinity estimate (log intensity, higher = more binding, comparable within an allelic series)
27 | AGACCAGG | 9.61 upbm affinity estimate (log intensity, higher = more binding, comparable within an allelic series)
28 | AGGCTCCC | 9.51 upbm affinity estimate (log intensity, higher = more binding, comparable within an allelic series)
29 | CCTGCACC | 9.3 upbm affinity estimate (log intensity, higher = more binding, comparable within an allelic series)
30 | CCAGCCCG | 9.7 upbm affinity estimate (log intensity, higher = more binding, comparable within an allelic series)
31 | TCCTTCGA | 9.72 upbm affinity estimate (log intensity, higher = more binding, comparable within an allelic series)
32 | TAAGAATA | 10.9 upbm affinity estimate (log intensity, higher = more binding, comparable within an allelic series)
33 | ACGCCATA | 11 upbm affinity estimate (log intensity, higher = more binding, comparable within an allelic series)
34 | AGGGACCC | 9.63 upbm affinity estimate (log intensity, higher = more binding, comparable within an allelic series)
35 | CGCATTTA | 11.2 upbm affinity estimate (log intensity, higher = more binding, comparable within an allelic series)
36 | CTATAGAA | 11.1 upbm affinity estimate (log intensity, higher = more binding, comparable within an allelic series)
37 | CTGCATAA | 11.2 upbm affinity estimate (log intensity, higher = more binding, comparable within an allelic series)
38 | AGCCCGGC | 9.64 upbm affinity estimate (log intensity, higher = more binding, comparable within an allelic series)
39 | CATTTAGA | 11.3 upbm affinity estimate (log intensity, higher = more binding, comparable within an allelic series)
40 | AGTATAAC | 11 upbm affinity estimate (log intensity, higher = more binding, comparable within an allelic series)

Target: PROP1 (Homo sapiens, UniProt O75360 56-141)
Experiment: PBM; 200 nM protein, PBS
Conditions: dsDNA, one strand shown

PROP1 (Homo sapiens, UniProt O75360 56-141), sequence (O75360 56-141): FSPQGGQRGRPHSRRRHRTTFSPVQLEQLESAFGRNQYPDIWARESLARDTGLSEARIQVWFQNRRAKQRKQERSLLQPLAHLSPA

Row | Sequence | binding signal
41 | CGGTGCCA | 6.41 upbm affinity estimate (log intensity, higher = more binding, comparable within an allelic series)
42 | CGGGAGCC | 6.62 upbm affinity estimate (log intensity, higher = more binding, comparable within an allelic series)
43 | CTGGACGC | 6.69 upbm affinity estimate (log intensity, higher = more binding, comparable within an allelic series)

Target: PROP1 (Homo sapiens, UniProt O75360 56-141, R99H)
Experiment: PBM; 200 nM protein, PBS
Conditions: dsDNA, one strand shown

PROP1 (Homo sapiens, UniProt O75360 56-141, R99H), sequence (O75360 56-141 R99H): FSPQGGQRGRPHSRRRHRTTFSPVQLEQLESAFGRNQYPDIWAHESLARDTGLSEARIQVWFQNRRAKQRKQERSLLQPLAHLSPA

Row | Sequence | binding signal
44 | CGGTGCCA | 6.46 upbm affinity estimate (log intensity, higher = more binding, comparable within an allelic series)
45 | CGGGAGCC | 6.7 upbm affinity estimate (log intensity, higher = more binding, comparable within an allelic series)
46 | CTGGACGC | 6.62 upbm affinity estimate (log intensity, higher = more binding, comparable within an allelic series)

Target: HOXC9 (Homo sapiens, UniProt P31274 178-260, R222W)
Experiment: PBM; 200 nM protein, PBS
Conditions: dsDNA, one strand shown

HOXC9 (Homo sapiens, UniProt P31274 178-260, R222W), sequence (P31274 178-260 R222W): as the sequence (P31274 178-260 R193K) above, with K16R, R45W counted along it

Row | Sequence | binding signal
47 | CCTCCAGG | 9.67 upbm affinity estimate (log intensity, higher = more binding, comparable within an allelic series)
48 | CGGTGCCA | 9.58 upbm affinity estimate (log intensity, higher = more binding, comparable within an allelic series)
49 | CCGTTATA | 10.3 upbm affinity estimate (log intensity, higher = more binding, comparable within an allelic series)
50 | ATAATAAC | 10.7 upbm affinity estimate (log intensity, higher = more binding, comparable within an allelic series)
51 | GAGAGCTC | 9.65 upbm affinity estimate (log intensity, higher = more binding, comparable within an allelic series)
52 | CGGGAGCC | 9.69 upbm affinity estimate (log intensity, higher = more binding, comparable within an allelic series)
53 | AGGACGTG | 9.71 upbm affinity estimate (log intensity, higher = more binding, comparable within an allelic series)
54 | GGGCCCCC | 9.4 upbm affinity estimate (log intensity, higher = more binding, comparable within an allelic series)
55 | CCTCTGGA | 9.74 upbm affinity estimate (log intensity, higher = more binding, comparable within an allelic series)
56 | CCCCAGGG | 9.62 upbm affinity estimate (log intensity, higher = more binding, comparable within an allelic series)
57 | CTGGACGC | 9.74 upbm affinity estimate (log intensity, higher = more binding, comparable within an allelic series)
58 | AGACCAGG | 9.71 upbm affinity estimate (log intensity, higher = more binding, comparable within an allelic series)
59 | AGGCTCCC | 9.47 upbm affinity estimate (log intensity, higher = more binding, comparable within an allelic series)
60 | CCTGCACC | 9.7 upbm affinity estimate (log intensity, higher = more binding, comparable within an allelic series)
61 | CCAGCCCG | 9.67 upbm affinity estimate (log intensity, higher = more binding, comparable within an allelic series)
62 | TCCTTCGA | 9.84 upbm affinity estimate (log intensity, higher = more binding, comparable within an allelic series)
63 | ACGCCATA | 10.2 upbm affinity estimate (log intensity, higher = more binding, comparable within an allelic series)
64 | AGGGACCC | 9.54 upbm affinity estimate (log intensity, higher = more binding, comparable within an allelic series)
65 | AGCCCGGC | 9.67 upbm affinity estimate (log intensity, higher = more binding, comparable within an allelic series)

Target: PROP1 (Homo sapiens, UniProt O75360 56-141, F88S)
Experiment: PBM; 200 nM protein, PBS
Conditions: dsDNA, one strand shown

PROP1 (Homo sapiens, UniProt O75360 56-141, F88S), sequence (O75360 56-141 F88S): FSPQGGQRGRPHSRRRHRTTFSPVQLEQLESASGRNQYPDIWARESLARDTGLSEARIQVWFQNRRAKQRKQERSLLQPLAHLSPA

Row | Sequence | binding signal
66 | CGGTGCCA | 6.5 upbm affinity estimate (log intensity, higher = more binding, comparable within an allelic series)
67 | CGGGAGCC | 6.53 upbm affinity estimate (log intensity, higher = more binding, comparable within an allelic series)
68 | CTGGACGC | 6.59 upbm affinity estimate (log intensity, higher = more binding, comparable within an allelic series)
